# Source: PubChem
# A selection: hits, their analogues and other compounds. The true share with any hit is near 3.7%.
# tim23-1 inh: growth inhibitors of tim23-1 mutant yeast. S. cerevisiae tim23-1 growth, BacTiter-Glo luminescence, 24 h. inhibition, % at 20 µM. actives 1.3% (n = 330,000). AID 463212;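 active = growth inhibition of the mutant yeast at or above 50%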;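 also: temperature-sensitive mutant grown at 25 °C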
# Rce1 inhib: inhibitors of yeast Ras-converting enzyme | calls only | AID 2563 | Q03530 | yeast membranes, quenched prenylated peptide cleavage fluorescence | actives 0.27% (n = 290,000);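 active = fall in fluorescence gain of 50% or more versus controls, with final raw signal at or below 3038400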
# Target sequence (Q03530 whole entry, looked up): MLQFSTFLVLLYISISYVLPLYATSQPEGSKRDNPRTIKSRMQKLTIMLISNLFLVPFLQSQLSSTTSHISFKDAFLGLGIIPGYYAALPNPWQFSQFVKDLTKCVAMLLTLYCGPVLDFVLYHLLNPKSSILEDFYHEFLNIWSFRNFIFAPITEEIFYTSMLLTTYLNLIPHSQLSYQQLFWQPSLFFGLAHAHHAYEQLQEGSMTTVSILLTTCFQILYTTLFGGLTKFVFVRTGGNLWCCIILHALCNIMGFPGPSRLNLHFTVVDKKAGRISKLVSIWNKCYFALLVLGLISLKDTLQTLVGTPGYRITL
# TIM10 inh: growth inhibitors of TIM10 yeast strain; actives 1.4% (n = 330,000); S. cerevisiae TIM10 strain growth, BacTiter-Glo luminescence, 24 h; inhibition, % at 10 µM;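 active = inhibition of 40% or more at the single tested concentration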;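 also: wild-type TIM10 isogenic control strain grown at permissive 25 °C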
# PfHsp90 set2: inhibits growth of yeast expressing Plasmodium falciparum Hsp90; AID 504621; S. cerevisiae expressing PfHsp90, BacTiter-Glo ATP, 48 h; yeast lacking PDR1 and PDR3 efflux regulators; actives 0.32% (n = 310,000); inhibition, % at 9.4 µM;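 active = every replicate shows inhibition above about 80%, whatever the replicate mean, limit read from the data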
# tim10-1 inh: inhibits growth of tim10-1 mutant yeast. S. cerevisiae tim10-1 ts strain growth, BacTiter-Glo, 24 h. AID 463190. actives 2.2% (n = 330,000). inhibition, % at 20 µM;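 active = inhibition of at least 40%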;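 also: mutant grown at 25 °C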
# tim10-1 conf: tim10-1 yeast growth inhibition, confirmed | shares compounds with tim10-1 inh | actives 56% (n = 7,400) | inhibition, % at 20 µM | AID 463213 | S. cerevisiae tim10-1 ts strain growth, BacTiter-Glo, 24 h;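 active = inhibition of yeast growth at or above a set limit in either of two repeat tests at 20 µM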;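 also: tim10-1 mutant grown at permissive 25 °C to find synthetic lethal compounds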
# Hits are given with their value; i = inactive; ? = inconclusive; nt = not tested or not shown; + = active, no number; ! = not active in a repeat.
SMILES,tim23-1 inh,Rce1 inhib,TIM10 inh,PfHsp90 set2,tim10-1 inh,tim10-1 conf
CCOc1ccc(C(=O)/C=C/c2cc(OC)c(OC)c(OC)c2)cc1,i,i,i,i,44.7,i
CCCc1cc(=O)oc2c3c(c(Cl)cc12)OCN(CCCO)C3,i,i,i,nt,i,nt
NC(=NCCCCCCN=C(N)/N=C(\N)Nc1ccc(Cl)cc1)/N=C(\N)Nc1ccc(Cl)cc1,i,+,i,i,66,41!
O=C(c1ccccc1)N1CCN(Cc2ccccc2)CC1,i,i,i,i,i,nt
S=C(Nc1ccccc1Cl)N(Cc1ccccc1)Cc1ccccn1,i,i,i,i,47,i
O=C(O)CCN1C(=O)/C(=C\c2ccncc2)SC1=S,i,i,i,i,i,nt
COCCN(C(=O)COC(=O)CCSc1ccc(F)cc1)c1c(N)n(Cc2ccccc2)c(=O)[nH]c1=O,i,i,i,i,i,nt
CCc1ccc(NC(=O)CSc2nc(=O)n3cc(C)ccc3n2)cc1,i,i,i,nt,i,nt
NC(=O)c1c(NC(=O)c2ccc(N3C(=O)CCC3=O)cc2)sc2c1CCCC2,i,nt,i,i,i,nt
CSc1ncccc1C(=O)OCC(=O)Nc1ccc(N2CCOCC2)cc1,i,nt,i,i,i,nt
COC(=O)c1cc(S(=O)(=O)N2CCN(c3cccc(C)c3C)CC2)c[nH]1,i,i,i,i,51,30
CC1CCN(C(=O)c2[nH]cnc2C(=O)N[C@@H](C)C(=O)OCc2ccccc2)CC1,i,i,i,i,i,nt
COc1ccc(NS(=O)(=O)c2ccc(-c3n[nH]c(=S)n3Cc3ccccc3)cc2)cc1,i,i,i,i,i,nt
O=S(=O)(c1ccccc1)N1CCN(Cc2ccccc2C(F)(F)F)CC1,i,nt,i,i,40,i
CCCCOc1cccc(-c2cc(C(=O)NNC(=S)NCC)c3ccccc3n2)c1,i,i,i,i,41,37
CCN(Cc1ccccc1)S(=O)(=O)c1ccc(C(=O)N(CCCN(C)C)c2nc3cc4c(cc3s2)OCCO4)cc1,i,i,i,i,46,i
CCN(CC)S(=O)(=O)c1ccc(/C=C/C(=O)NC2CCCCC2)cc1,i,i,i,i,44,i
OCc1ccccc1N=c1ssnc1Cl,i,i,i,nt,i,nt
CC(C(=O)Nc1nncs1)N1C(=O)C2C3C=CC(C3)C2C1=O (configuration not stated),i,i,i,i,i,nt
Cc1nc(-c2ccc(C#N)cc2)cs1,i,nt,i,i,i,nt
CC(C)CCNC(=O)NC(=O)CSc1nnc(COc2ccccc2Cl)o1,i,i,i,i,49,i
Cc1ccc(C)c(N=Nc2ccc(O)c3ncccc23)c1,i,i,i,i,i,nt
CCc1ccc(N2C(=O)CC(N3CCC(C(=O)OC)CC3)C2=O)cc1 (configuration not stated),i,i,i,i,42.5,42.4
CCCOc1cc(C)c(S(=O)(=O)n2ccc(C)n2)cc1C,i,i,i,i,i,nt
O=[N+]([O-])c1ccc2nc(-[n+]3c(-c4ccccc4)cc(-c4ccccc4)cc3-c3ccccc3)[nH]c2c1,i,i,i,i,i,nt
SMILES,tim23-1 inh,Rce1 inhib,TIM10 inh,PfHsp90 set2,tim10-1 inh,tim10-1 conf
c1ccc(CNc2nc(NCc3ccccc3)c3ccccc3n2)cc1,i,+,i,i,62,i
CCOC(=O)COc1ccc2nsnc2c1Cl,i,nt,i,nt,i,nt
CC(=O)c1ccc(OCC(=O)Nc2ccc3c(c2)CCC3)cc1,i,i,i,i,i,nt
COc1ccc(OC2CCN(S(=O)(=O)c3ccc(OC)cc3)CC2)cc1,i,i,i,i,43,42
Cc1ccccc1-c1noc(-c2ccc(Cl)cc2)n1,i,i,i,i,i,nt
CCOC(=O)N1CCN(S(=O)(=O)c2ccc(C(=O)NNc3nc4cc(C)cc(C)c4s3)cc2)CC1,i,i,i,i,42.2,i
Cc1nc2ccccc2c2oc(C(=O)N3CC(C)CC(C)C3)cc12 (configuration not stated),i,i,i,i,52,i
Cc1nn(Cc2ccc(Cl)cc2Cl)c(C)c1NC(=O)C1C2CCC(O2)C1C(=O)O (configuration not stated),i,i,i,i,40.8,i
CCOc1ccc(Oc2ccccc2NC(=O)CCNC(C)=O)cc1,i,i,i,i,i,nt
Cn1c(=O)c2[nH]c(C3CC3)nc2n(C)c1=O,nt,nt,nt,i,nt,nt
O=C(c1ccc(CNc2c(N3CCCC3)c(=O)c2=O)cc1)N1CC=C(c2ccccc2)CC1,i,i,i,i,i,nt
COc1cccc(CN2C(=O)c3cccc(N)c3C2=O)c1,i,i,i,i,i,nt
CC(OC(=O)c1ccc([N+](=O)[O-])s1)C(=O)NC1CCCCC1C (configuration not stated),i,nt,i,nt,46.8,38.9
CCNC(=S)NNC(=O)c1cc(-c2cccnc2)nc2ccccc12,i,i,i,nt,55,41
Cc1nonc1C(=O)N/N=C/c1ccc(O)cc1O,i,i,i,i,46,i
CN(C)CCCN(C(=O)c1cc2cc([N+](=O)[O-])ccc2s1)c1nc2cc3c(cc2s1)OCCO3,i,i,i,i,79,27
N/C(=N\OC(=O)CCCc1ccccc1)c1cccc([N+](=O)[O-])c1,i,i,i,i,46,42
Cc1ccccc1OCC(=O)Nc1ccc(S(=O)(=O)N2CCCC2)cc1,i,i,i,nt,49,37
COc1cc(NC(=O)C2CCCN2S(=O)(=O)c2ccc3c(c2)CC(C)N3C(C)=O)cc(OC)c1 (configuration not stated),i,i,i,i,i,nt
O=Cc1cc(N=Nc2cccc(C(=O)O)c2)ccc1O,i,i,i,i,i,nt
CCCCC(=O)NC(c1ccc([N+](=O)[O-])cc1)c1c(O)ccc2ccccc12 (configuration not stated),i,i,i,i,i,nt
CCN(CC)S(=O)(=O)c1cc(OC)ccc1N=Nc1ccc(O)c2ncccc12,i,i,i,?,43.6,42.2
CCOC1(OCC)C(c2ccc(Cl)cc2)C(C#N)(C#N)C1(OCC)OCC (configuration not stated),i,i,i,i,46.8,i
Cc1cccc(C2=NNC(=O)C(c3ccc(Cl)cc3)C2)c1 (configuration not stated),i,i,i,i,60,45
C/C(=N\NC(=S)NC(C)C)c1ccccc1OC(F)F,i,i,i,i,41,30
COc1cc(C)c(C)cc1S(=O)(=O)N1CCCCC1c1cccnc1 (configuration not stated),i,i,i,i,41,i
CCN(CC)C(c1ccc(C)cc1)c1nnnn1C1CCCCC1 (configuration not stated),i,i,i,nt,44.2,i
COc1ccc(S(=O)(=O)N2CCN(C(=O)c3cccc(Cl)c3)CC2)cc1,i,i,i,i,56,i
Cc1cc(SCC(=O)N/N=C/c2ccco2)nc2ccccc12,i,i,i,i,40.0,i
